# Source: ChEMBL document CHEMBL4513216, “Probing the Open Global Health Chemical Diversity Library for Multistage-Active Starting Points for Next-Generation Antimalarials” (ACS Infect Dis, 2020)
# Hit rate of the full screen: of about 68,000 compounds, about 2,700 (4%) showed an effect of 50% or more. For the sample, strong results were picked, then their nearest neighbours and some compounds at random.
# Test system: Plasmodium berghei
# Assay: Screen against P. berghei liver stage (PbLuc), transformed with Luciferase, at 2uM
# Type: functional, HepG2
# Details: tested at 2 uM
row,Compound,INHIBITION
1,CCN1CCN(C(=O)NC(C)c2noc(-c3ccccc3)n2)CC1 (stereo not given),88.75%
2,CNC(=O)[C@H]1C[C@@H]2CCN(CCc3ccccc3)C[C@@H]2O1,21.77%
3,COc1cccc(C(=O)NC(C)CCN2CCOCC2)c1F (stereo not given),-22.65%
4,CC(=O)c1ccc(Cl)c(Cl)c1OCC(=O)NC(C)C,26.27%
5,COc1ccc(OCc2nc(C(=O)N3CCCNC(=O)C3)co2)cc1,22.84%
6,CCN(CC)[C@@H]1CN(C(=O)c2ccc(C#N)cc2)[C@@H]2CCCO[C@H]12,-58.31%
7,CC(CCN(C)C)NC(=O)c1cccc(C(F)(F)F)c1F (stereo not given),52.38%
8,Cc1nc(CN2CCCC(N(C)c3ccc(C#N)cn3)C2)no1 (stereo not given),-14.71%
9,Cc1nc(C)n(CC2CCCCN2CC(=O)NC(C2CC2)C2CC2)n1 (stereo not given),17.75%
10,COCCC(=O)N1C[C@@H]2CC[C@H]1CN(C1Cc3ccccc3C1)C2,28.97%
11,CN1Cc2c(C(=O)Nc3cccnc3)ncn2-c2ccccc2S1(=O)=O,8.85%
12,O=C(CSC1CCCC1)N1CCN(C(=O)C2CC2c2cccs2)CC1 (stereo not given),10.39%
13,O=C(C1CCOCC1)N1CCc2ncc(CN3CCCCC3)n2CC1,41.28%
14,O=C(CC1CCCCC1)N1CCC(c2ncc3c(n2)CCNC3)CC1,6.4%
15,CN(C)C(=O)C1CCC2(CCN(Cc3cnn(C)c3)CC2)C1 (stereo not given),9.65%
16,Cc1cnc(CNc2ncc(C)c(-c3cnn(C)c3)n2)cn1,-20.35%
17,COCCC1(CNC(=O)NCC2CCCN(C)C2)CCCC1 (stereo not given),-24.61%
18,CCOCCN1CCn2c(C)nnc2C1,58.53%
19,COCCN(Cc1nccs1)C(=O)c1c(C)cc(C)[nH]c1=O,-1.63%
20,CC(C)c1cc(C2CCCN2C(=O)CN2C(=O)OC(C)(C)C2=O)no1 (stereo not given),64.74%
21,O=C(C1COCCO1)N1CCN(Cc2ccc3c(c2)CCO3)CC1 (stereo not given),83.96%
22,COCCOCC(=O)N1CCC(O)(c2ccc3nc(C)ccc3c2)CC1,-3.38%
23,CCN(CC)C(=O)[C@@H]1C[C@H](n2cc(-c3cccc(OC)c3)nn2)CN1,36.28%
24,CCc1nc(CN2CCOC(CN(CC)c3cccnn3)C2)cs1 (stereo not given),-24.11%
25,Cc1nc(C)n(CC2CCCN2Cc2cn3c(C)cccc3n2)n1 (stereo not given),-17.11%
26,O=C(COCC1CC1)N1CCCC(n2cncn2)C1 (stereo not given),62.46%
27,Cc1nn(C)c(C)c1C(C(=O)O)N1CCc2ccccc2C1 (stereo not given),11.33%
28,O=C(c1ccsc1)N1CCO[C@@H]2CN(Cc3nccs3)C[C@@H]2C1,41.28%
29,Cc1ccc(CN2CCCn3c(nc(Cn4ccnc4)cc3=O)C2)o1,33.97%
30,CN(C)C(=O)[C@@H]1C[C@@H]2[C@@H](CCN2Cc2nccs2)O1,55.11%
